From ChEMBL document CHEMBL1156829
Where “and” joins values, the source holds several entries; their conditions need not be identical. Equal entries are not always repeated. Over roughly 5,400 compounds, “IFI” has its median near 2; the highest 2% begin near 22. The sample as a whole holds a higher share of the highest values than the screen did.

experiment: NOVARTIS: Inhibition Frequency Index (IFI) - the number of HTS assays where a compound showed > 50% inhibition/induction, expressed as a percentage of the number of assays in which the compound was tested.; format: functional

Structure (SMILES) | IFI
CC(=O)NCCc1ccc(O)cc1 | 1.48%
CC[C@@H](C(=O)[C@@H](C)[C@@H](O)[C@H](C)CCc1ccc(C)c(O)c1C(=O)O)[C@H]1O[C@](CC)([C@H]2CC[C@](O)(CC)[C@@H](C)O2)C[C@@H]1C | 26.9%
Cc1ccc(Nc2nc(NCc3ccccc3)c3ccccc3n2)cc1 | 0%
COc1ccc([N+](=O)[O-])cc1NC(=O)C(C)Nc1ccc(N(C)C)cc1 (stereo unspecified) | 6.25%
O=C(N/C(=C/C=C/c1ccccc1)C(=O)N1CCCCC1)c1ccc([N+](=O)[O-])cc1 | 0.685%
Cc1ccc(CNC(=O)C2CNCC2c2ccc(C(F)(F)F)cc2)cc1 (stereo unspecified) | 2.82%
CCC(c1nc2ccccc2c(=O)n1-c1ccc(F)c(Cl)c1)N(CCc1ccccc1)C(=O)COc1ccccc1 (stereo unspecified) | 1.87%
O=C1Cc2c([nH]c3ccc(OCc4ccccc4)cc23)C2CC=CCC12 (stereo unspecified) | 0%
CCN1/C(=C/c2sc3ccc(-c4ccccc4)cc3[n+]2CCO)C=Cc2cc(OC)ccc21 | 7.14%
Oc1ccc(-c2ccnc3cc(Cl)ccc23)cc1CNCC1(O)CCCCC1 | 2.59%
Cc1ccc(S(=O)(=O)Oc2ccc(C=NN=C(N)N)cc2)cc1 | 0%
CC[n+]1c(C=CN(C)C)sc2ccccc21 | 4.62%
O=S(=O)(NCCCCNc1ccnc2cc(Cl)ccc12)c1ccc(F)cc1 | 1.85%
O=C(CN(CCN1CCOCC1)S(=O)(=O)c1ccccn1)N1CCN(C(c2ccccc2)c2ccccc2)CC1 | 0%
CC1=C(C=CC(C)C=NNC(=O)c2ccncc2)C(C)(C)CCC1 (stereo unspecified) | 0%
Cn1c2ccccc2c2nnc(NN=Cc3ccccn3)nc21 | 15.4%
COc1cccc2cc(-c3nc(-c4ccccc4)cs3)c(=O)oc12 | 6.45%
COc1ccc2[nH]c(=O)c(CN(C(=S)Nc3ccccc3OC)C3CCCC3)cc2c1 | 2.17%
c1ccc(CSc2nnc3c(n2)[nH]c2ccccc23)cc1 | 0% and 3.82%
CCCCNC(=O)NC(Cc1c[nH]c2ccccc12)C(=O)NC1CCCCC1 (stereo unspecified) | 4.21%
COc1ccccc1NC1=CC(=NS(=O)(=O)c2ccc(F)cc2)c2ccccc2C1=O | 15.4%
CC(/C=C/C(=O)NO)=C\[C@@H](C)C(=O)c1ccc(N(C)C)cc1 | 22.6%

Structure (SMILES) | IFI
CCOc1cccc2oc(=O)c(C(=O)Nc3cc(C(C)(C)C)on3)cc12 | 0%
O=c1c2ccccc2[nH]c2ccc(F)cc12 | 0%
COc1ccc2c(c1)C(C)=CC(C)(C)N2C(=O)CSc1nnc(-c2ccc(C)cc2)o1 | 0%
CCN1/C(=C/C2=CC(=C/c3sc4ccccc4[n+]3CC)/CC(C)(C)C2)C=Cc2ccccc21 | 9.43%
COc1cc2nc(NCC3CCCO3)n3nc(-c4ccccc4)nc3c2cc1OC (stereo unspecified) | 2.27%
CCOC(=O)c1c(N=Cc2cccc(OC)c2O)sc2c1CCN(C)C2 | 0%
CCC(=O)CC(O)C[C@@H](C)C[C@H](NC(=O)[C@@H]1C[C@H](C)CN1C(=O)/C=C/[C@@H](C)CC)C(=O)N[C@H](C(=O)NC(C)(C)C(=O)N[C@@H](CC(C)C)C(=O)N[C@@H](CC(C)C)C(=O)NC(C)(C)C(=O)NC(C)(C)C(=O)NCCC(=O)N[C@@H](C)CN(C)C)[C@H](O)C(C)C (stereo partly specified) | 12.1%
O=C(c1ccc2nc(N3CCCCC3)sc2c1)N1CCN(Cc2ccc3c(c2)OCO3)CC1 | 2.86%
O=S(=O)(NC1CCCC1)c1cccc2nonc12 | 0%
Cc1occc1C(=O)NN=C/C(Cl)=C/c1ccccc1 | 7.69%
O=C(NC1CC1)C1CCN(c2cccc3c2C(=O)N(C2CCCCCCC2)C3=O)CC1 | 5.94%
CCOc1ccc(S(=O)(=O)N=C2C=C(Nc3ccc(O)cc3)C(=O)c3ccccc32)cc1 | 15.4%
CC[n+]1c(/C=C/N(C)c2ccccc2)n(-c2ccccc2)c2ccc(-c3nc4ccccc4s3)cc21 | 29.2%
S=C(NN=Cc1ccccn1)NC1CC2CC1C1C=CCC21 (stereo unspecified) | 32.5%
COc1cccc(CNc2ncnc3sc(C(=O)NCC4COCCO4)c(C)c23)c1OC (stereo unspecified) | 1%
Clc1ccc(C[n+]2cc(-c3ccccc3)n3c2CCC3)cc1Cl | 3.77%
OC(Cn1nnc2ccccc21)Cn1c2ccc(Br)cc2c2cc(Br)ccc21 (stereo unspecified) | 2.01%
O=S(=O)(Nc1cc(Sc2nc[nH]n2)c(O)c2ccccc12)c1ccc(F)cc1 | 23.1%
CC1=C(C(=O)Nc2ccccn2)C(c2ccc(O)cc2)n2ncnc2N1 (stereo unspecified) | 0%
CCn1c2ccccc2[n+]2c(C)cc(C)nc12 | 7.14%
COc1ccc(Nc2nc(NN=Cc3cccc([N+](=O)[O-])c3OC)nc(Nc3ccc([N+](=O)[O-])cc3)n2)cc1 | 6.49%
CCOC(=O)c1c(-c2ccc3c(c2)OCO3)[nH]c2cc(OC)ccc2c1=O | 0%

Structure (SMILES) | IFI
O=C(Nc1ccc(C2=NCCN2)cc1)c1ccc(-c2ccc(C(=O)Nc3ccc(C4=NCCN4)cc3)cc2)cc1 | 4.4%
CCN1/C(=C/c2sc3ccc(I)cc3[n+]2CC)C=Cc2ccccc21 | 15.4%
CCN1/C(=C/c2sc3ccc(Br)cc3[n+]2CC)C=Cc2ccccc21 | 15.4%
COc1ccccc1CN1CCc2nc(-c3cnccn3)sc2C1 | 9.86%
NCCC(=O)N1CC(c2ccccc2)c2ccccc2C1CN1CCCCC1 (stereo unspecified) | 4.22%
OC1=C2C(=Nc3ccccc3SC2c2ccccc2)c2ccccc21 (stereo unspecified) | 2.25%
CCN1C(=Cc2sc3ccc(OC)cc3[n+]2CC)C=Cc2ccccc21 | 25%
Cc1ccc(NC(=O)C2CSC(c3cccc(F)c3)N2C(=O)c2ccc(C(C)(C)C)cc2)cc1C (stereo unspecified) | 4.25%
O=C(NN=Cc1ccc(O)cc1O)c1ccncc1 | 2.73%
CCOc1ccc(NC(=O)C2c3ccccc3C(=O)N(CC(C)C)C2c2cccs2)cc1 (stereo unspecified) | 6.25%
CCn1c(/C=C/N(C)c2ccccc2)[n+](CC)c2cc(Cl)ccc21 | 6.25%
COc1ccc(CCNc2nc(NCCC3CCCN3C)ncc2C(=O)NCc2ccccc2)cc1OC (stereo unspecified) | 1.92%
c1ccc(CSc2scnc2[P+](c2ccccc2)(c2ccccc2)c2ccccc2)cc1 | 27.8%
Cc1ccc(C(=O)C(C)[n+]2ccc(N(C)C)cc2)cc1 (stereo unspecified) | 0%
COc1ccc(C(=O)C[N+]2=C(C)c3ccc(C)n3CC2)cc1 | 0%
CCN1/C(=C\c2sc3ccc(O)cc3[n+]2CC)C=Cc2ccccc21 | 23.1%
CCCOC(=O)C1=C(C)NC2=C(C(=O)CC(c3ccc(Cl)cc3)C2)C1c1ccc(Br)cc1 (stereo unspecified) | 3.57%
CCOC(=O)c1ccc2c(c1)[n+](CC)c(/C=C/N(C)c1ccccc1)n2CC | 7.41%
OC1(c2ccc3ccccc3c2)c2c(c3ccccc3c3ccccc23)C2=NCCN21 (stereo unspecified) | 3.25%
CCCCSc1oc(C)nc1[P+](c1ccccc1)(c1ccccc1)c1ccccc1 | 22.2%
COc1ccc(-c2n(C)c3ccccc3[n+]2CC(=O)OC2CC(C)CCC2C(C)C)cc1 (stereo unspecified) | 22.7%
C=CCN1C=CC(=Cc2sc3ccccc3[n+]2C)c2ccccc21 | 17.6%

Structure (SMILES) | IFI
CCOc1ccc(C(=O)C(CCC(C[N+]2(C)CCCCCC2)C(=O)c2ccc(OCC)cc2)C[N+]2(C)CCCCCC2)cc1 (stereo unspecified) | 0%
CCCC1=[N+](CC(=O)c2ccc(C)cc2)CCn2c(C)ccc21 | 5.75%
CC[n+]1c(/C=C/C=C2\N(C)c3ccccc3C2(C)C)n(Cc2ccccc2)c2ccccc21 | 32.6%
CCC(c1nc2ccccc2c(=O)n1CCOC)N1CCNCC1 (stereo unspecified) | 3.31%
CN1/C(=C\C=C\C2=[N+](C)c3ccc4ccccc4c3C2(C)C)C(C)(C)c2ccccc21 | 23.1%
CC(C)(C)NC(=O)C(c1ccc(F)cc1)N(CCCN1CCOCC1)C(=O)c1ccc(-c2ccccc2)[nH]1 (stereo unspecified) | 3.16%
CC(=O)Nc1ccc(-c2nc(-c3ccc(Oc4ccc(-c5[nH]c(-c6ccc(NC(C)=O)cc6)nc5-c5ccccc5)cc4)cc3)c(-c3ccccc3)[nH]2)cc1 | 1.54%
Cc1ccc2nc(-c3ccc(O)cc3)oc2c1 | 7.14%
O=C1C(Nc2ccc(O)cc2)=CC(=NS(=O)(=O)c2cccs2)c2ccccc21 | 23.1%
COc1ccccc1NC1=CC(=NS(=O)(=O)c2ccccc2)c2ccccc2C1=O | 21.4%
CCN1/C(=C/c2sc3ccccc3[n+]2CC)Sc2ccccc21 | 21.9%
CN(C)c1ccc(/C=C/C(=O)NC(=O)c2ccccc2O)cc1 | 10.6%
CC1CN(C(=O)C(Cc2c[nH]c3ccccc23)NC(=O)C(c2ccccc2)c2ccccc2)CCN1C(=O)NCc1ccccc1 (stereo unspecified) | 0%
Cc1ccc(S(=O)(=O)NC(Cc2ccccc2)C(=O)N2CCC(C3CCN(C(=O)c4ccc([N+](=O)[O-])o4)CC3)CC2)cc1 (stereo unspecified) | 7.69%
COc1ccc(OC)c(NC(=O)c2cnn3c(C(F)(F)F)cc(-c4ccc(OC)c(OC)c4)nc23)c1 | 2.38%
CNC1=C(N(Cc2ccc(Cl)c(Cl)c2)C(C)=O)C(=O)c2ccccc2C1=O | 14.3%
CCc1cccc2c(C#N)cn(CC(=O)Nc3ccc(OC)cc3)c12 | 7.69%
O=C1c2ccccc2-[n+]2ccc3c([nH]c4ccccc43)c21 | 41.2%
CC(=O)c1ccc2c3c(onc13)-c1ccccc1C2=O | 0%
Cc1nc([P+](c2ccccc2)(c2ccccc2)c2ccccc2)c(SCc2ccccc2)o1 | 21.6%
